The values that follow come from PubChem BioAssay AID2685 (National Center for Advancing Translational Sciences (NCATS), 2010).

In all, about 320,000 compounds went through this assay and about 2,100 (0.66%) were called active. Inconclusive results (about 53%) are left out. Calls follow the shape of the dose curve; as a rule, active = well fitted inhibition curve with a large enough effect in the signal ratio, with a control signal flat (not every such curve was filed as active); inconclusive = small, poorly fitted or top-dose-only effect, or effect the other way, or a change in a side signal; inactive = flat fitted curve, though single readings scatter; the % refers to the signal ratio. Only a selection was taken, and actives are over-represented in it overall.
Potency is read from the fitted curve at half-maximal effect.

The nature of the experiment: qHTS Assay for Lipid Storage Modulators in Drosophila S3 Cells.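 As to cell number change: cells counted by Cell Tracker Red CMTPX staining in the red channel.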 As to lipid storage change, negative = inhibition: % is scaled to controls: 0 for no effect and ±100 for the full control effect. Conditions: BODIPY lipid droplet fluorescence, 18-24 h, cells fed with added oleic acid; cell number change: measured here: cell count max response; series mostly up to 46.1 µM. Put shortly:
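Drosophila S3 cells loaded with oleic acid (400 uM, as added) and compounds at several concentrations; lipid droplets imaged by 488-nm laser-scanning cytometry, 500–530 nm intensity and object ratio to cell channel. Percent activity normalized to 20 uM Triacsin C.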
`COc1ccc(NC(=O)Nc2nnc(Cc3ccc(F)cc3)s2)cc1`: the Potency result was “inactive” and the cell number change turned out to be -7.21%.

For the compound `CCc1ccc(-c2cc(C)no2)cc1S(=O)(=O)N1CCCN(Cc2ccc(F)cc2)C1`, the Potency result is “inactive” and the cell number change is 2.69%.

On to `COC(=O)C1CCN(S(C)(=O)=O)CC1`, for which the Potency entry is “inactive” and the cell number change was 4.24%.

Take `O=C(CSc1nnc(Cn2c(=O)sc3ccccc32)n1-c1ccccc1)N1CCCC1`: the Potency entry was “inactive” and the cell number change is -5.75%.

Take `CC(C)Oc1ccc(CNC(=O)C2CCCN(S(=O)(=O)N3CCOCC3)C2)cc1` (centres undefined): the Potency result was “inactive” and the cell number change is 24.2%.

Regarding `COCc1cc(C)nc(SCC[N+](C)(C)CC(=O)c2ccc(Br)cc2)c1C#N`, the Potency entry is “inactive”.

For the compound `COc1ccc(NS(=O)(=O)c2cccc(C(=O)N/N=C(\C)c3ccc(-n4ccnc4)cc3)c2)cc1`, the Potency result is “inactive” and the cell number change was 11.3%.

Turning to `Cc1cccc(C)c1OCC1CNC(=O)O1` (centres undefined), the Potency entry was “inactive” and the cell number change came to 9.47%.

On to `c1coc(C2Nc3cccc4cccc(c34)N2)c1`, for which the Potency entry was “inactive” and the cell number change was determined as -0.664%.

Consider `O=C(COc1ccc(/C=N/NC(=O)c2ccccc2Br)cc1)Nc1ccccc1`, for which the Potency is 18.4 µM (active) and the cell number change was determined as -20.5%.

In the case of `Cc1ccc(NC(=O)c2ccco2)c(NC(=O)c2ccccc2)c1`, the Potency result is “inactive” and the cell number change is 11.5%.

For the compound `O=C(NCCN1CCOCC1)c1cccc(S(=O)(=O)N2CCCC2)c1`, the Potency entry is “inactive” and the cell number change was 2.89%.

Take `COc1ccc2cc(CCNC(=O)c3cccc([N+](=O)[O-])c3)c(=O)[nH]c2c1`: the Potency result is “inactive” and the cell number change is 9.49%.

`Cc1ccc2nc(-c3ccccn3)cc(C(=O)NC3CCN(C)CC3)c2c1`: the Potency was 25.9 µM (active).

On to `CNS(=O)(=O)c1cccc2cccnc12`, for which the cell number change was 10% and the lipid storage change, negative = inhibition is 11.3% [at 9.22 µM] (inactive).

Take `CCN1CCN(c2nc3sc4c(c3c(=O)n2-c2ccc(OC)cc2)CCCCC4)CC1`: the Potency entry is “inactive” and the cell number change was -9.24%.

As to `Cc1nc2ccc(NS(=O)(=O)c3ccc(F)cc3F)cc2s1`, the Potency was 13 µM (active) and the cell number change is -1.41%.

Turning to `O=C(O)c1cccc(Nc2c([N+](=O)[O-])c(=O)oc3ccccc23)c1`, the Potency result is “inactive” and the cell number change stood at 3.37%.

`O=C(CCNC(=O)N1CC(=O)Nc2ccccc21)Nc1ccc(Br)cc1F`: the Potency result was “inactive” and the cell number change is -22.5%.

Take `Cc1ccnc(NS(=O)(=O)c2cccc([N+](=O)[O-])c2)c1`: the Potency entry was “inactive” and the cell number change was 3.2%.

For `CCc1cc(=O)oc2c3c(cc(OCC(=O)NCCC(=O)O)c12)OC(C)(C)CC3`, the Potency entry is “inactive” and the cell number change is 4.77%.

In the case of `COc1ccc(S(=O)(=O)Nc2c(C(=O)O)[nH]c3ccccc23)cc1OC`, the Potency result was “inactive” and the cell number change turned out to be 2.12%.

Consider `C=Cn1cc[n+](CC(=O)c2ccc(Br)s2)c1`, for which the Potency result is “inactive” and the cell number change is -18.1%.

Regarding `COc1ccc(CCNC(=O)CC2Nc3cc(C)c(C)cc3NC2=O)cc1OC` (centres undefined), the Potency entry was “inactive” and the cell number change turned out to be 21.5%.

With `COc1cn(-c2ccccc2)nc1C(=O)NCc1ccccc1`, the Potency entry was “inactive” and the cell number change is 10.4%.

In the case of `CC1=C(C(=O)NC2CCCc3c2cnn3-c2cc(F)cc(F)c2)OCCO1` (centres undefined), the Potency result was “inactive” and the cell number change was found to be 4.32%.

In the case of `COc1ccc(/C=C2\N=C(c3ccccc3)N(c3ccc(C(=O)O)cc3)C2=O)cc1OC`, the Potency result is “inactive”.

As for `CCOc1ccccc1C(=O)Nc1ccc2nc3n(c(=O)c2c1)CCCCC3`, the Potency was 1.64 µM (active) and the cell number change was -27.2%.

As for `Cc1c(OC(C)C(=O)NCc2ccncc2)ccc2c3c(c(=O)oc12)CCC3` (centres undefined), the Potency entry is “inactive” and the cell number change was found to be -1.18%.

`COC(=O)c1cc2c(=O)c3ccccc3oc2nc1C`: the Potency entry was “inactive” and the cell number change is 21.3%.

As for `COC(=O)/C=C1\SC(=Nc2ccccc2)NC1=O`, the Potency result was “inactive” and the cell number change is 10.6%.

With `COc1ccc(/C=C2\Cc3ccccc3C2=O)cc1OC`, the Potency result was “inactive” and the cell number change is -17.4%.

Regarding `CCc1nc(SCC(=O)Nc2ccc(F)cc2)c2c(=O)n(C)c(=O)n(C)c2n1`, the Potency entry is “inactive” and the cell number change was 7.11%.

With `O=C(NC(Cc1ccccc1)C(=O)O)/C(=C/c1cccc(Br)c1)NC(=O)c1ccco1` (centres undefined), the Potency was 1.84 µM (active).

As for `C[C@H](NC(=O)c1nc[nH]c1C(=O)N[C@@H](Cc1ccccc1)C(=O)OC(C)(C)C)C(=O)OCc1ccccc1`, the Potency is 14.6 µM (active) and the cell number change was found to be 26.3%.

Take `CC(C)(C)c1cc(CN2CCC(O)CC2)cc(C(C)(C)C)c1O`: the Potency entry is “inactive” and the cell number change is 12.8%.

Take `COc1nc(NCCN2CCOCC2)nc(Nc2ccccc2)n1`: the Potency result was “inactive” and the cell number change is -13.7%.

Take `O=C(N/N=C/c1ccccc1C(=O)O)c1cccc(S(=O)(=O)N2CCOCC2)c1`: the Potency entry was “inactive” and the cell number change is 10.2%.

`CC1CC(C)CN(C(=O)COC(=O)c2c[nH]c3ccccc23)C1` (centres undefined): the Potency is 0.92 µM (active) and the cell number change turned out to be -17%.

On to `O=C(COC(=O)Cn1cnc2ccccc21)NCCC1=CCCCC1`, for which the Potency entry is “inactive” and the cell number change is -15.3%.

On to `C/C(=N\NC(=O)NC1CCCCC1)c1ccc(Cl)s1`, for which the Potency entry is “inactive” and the cell number change turned out to be -11.8%.

On to `CNC(=O)C(=O)Nc1cc2c3c(c1)CCC(=O)N3CCC2`, for which the Potency entry was “inactive” and the cell number change is -5.6%.

As to `COc1ccc(CCNC(=O)/C=C/c2ccc(OC)c(S(=O)(=O)N3CCOCC3)c2)cc1`, the Potency entry is “inactive” and the cell number change is 7.46%.

Turning to `Cc1ccc(/C=N/n2c(-c3ccccc3)n[nH]c2=S)cc1`, the Potency entry was “inactive” and the cell number change was found to be 7.92%.

In the case of `CCOC(=O)COc1ccc(S(=O)(=O)N2CCN(C(=O)OCC)CC2)cc1`, the Potency entry is “inactive” and the cell number change amounted to -5.47%.

Consider `CC(=O)NC(CC(=O)OC(C)C(=O)Nc1ncc(Cl)cc1Cl)c1ccccc1` (centres undefined), for which the Potency result was “inactive”.

Turning to `O=C(NCCCN1CCOCC1)c1ccc2c(c1)N(Cc1ccccc1)C(=O)c1ccccc1S2=O` (centres undefined), the Potency entry is “inactive” and the cell number change is -4.72%.
